# Source: PubChem BioAssay
# Hits are enriched below; roughly 19% of the tested compounds scored in any of these assays.
# HT1080NT lethal: kills 2HG-producing HT-1080-NT fibrosarcoma cells. HT-1080-NT fibrosarcoma viability, CellTiter-Glo ATP luminescence, 48 h. Potency, µM (titrated, usually from 46.1 µM), inactives show at the highest dose activity, negative = less viability, hits mostly cytotoxic. actives 1.6% (n = 360,000). AID 686970;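 further: NT is the 2HG producing partner of a matched IDH1 knockdown line; potency means the concentration at half of the fitted maximal effect; 0% = DMSO-treated cells and -100% = media-only wells without cells; nearly all actives have a fitted effect of over 55% in size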
#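 Read-out is CellTiter-Glo luminescence after 10 minutes at room temperature, following 48 hours' compound treatment of HT-1080-NT cells (750 cells/well, RPMI, 5% FBS, 37 degrees C).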
# HT1080 IDH1KD tx: HT-1080 IDH1 knockdown cell toxicity (counter line) | actives 2% (n = 360,000) | Potency, µM (top dose mostly 46.1 µM), for the others: at the top dose activity, negative = toxicity, usual class: cytotoxic | HT-1080 IDH1 knockdown viability, ATP luminescence, 48 h;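 further: potency means the concentration at half of the fitted maximal effect; 0% = DMSO wells and -100% = cell-free medium wells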
#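 After a 2 h attachment period, IDH1KD HT-1080 cells took pin-transferred compound for 48 h at 37 °C; ATP-based luminescence after 10 min room-temperature reagent incubation reported viability.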
# uPA surface inh: cell surface uPA generation inhibition | cell surface uPA generation assay, qHTS | Potency, µM (top dose mostly 38.3 µM), for the others: at the top dose activity change, negative = inhibition, actives largely listed as inhibitors | actives 0.31% (n = 330,000); active means well fitted inhibition curve with a large enough effect; inconclusive means small, poorly fitted or top-dose-only effect; inactive means no such curve, though single readings can be large or run the other way; tested in mouse RAW 264.7 cells; further: potency means the concentration at half of the fitted maximal effect; nearly all actives have a fitted effect of over 55% in size
# DT40 TDP1 CPT: growth inhibition of DT40 Tdp1-/-;hTDP1 cells with camptothecin (screen for TDP1 inhibitors) | chicken DT40 Tdp1-/-;hTDP1 cells + 20 nM CPT, ATP luminescence, 48 h | actives 12% (n = 420,000) | Potency, µM (doses to about 46.2 µM), without a hit: at the top dose activity change, negative = growth inhibition, hits mostly inhibitors | AID 686979; further: potency means the concentration at half of the fitted maximal effect; nearly all actives have a fitted effect of over 55% in size
#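 Chicken DT40 Tdp1-/- cells complemented with human TDP1, 400 cells/well, exposed to compounds plus 20 nM camptothecin for at least 48 h at 37 C; viability read as ATP content by CellTiter-Glo luminescence.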
# DT40 TDP1 no CPT: qHTS for Inhibitors of human tyrosyl-DNA phosphodiesterase 1 (TDP1): qHTS in cells in absence of CPT; DT40 Tdp1-/- hTDP1 cells, no CPT, ATP luminescence, 48 h; Potency, µM (doses to about 46.2 µM), inactives show top-dose activity change, negative = growth inhibition, usual class: inhibitors; actives 15% (n = 420,000); AID 686978, 2013; further: potency means the concentration at half of the fitted maximal effect; nearly all actives have a fitted effect of over 55% in size
#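 No-CPT arm: Tdp1-/-;hTDP1 DT40 cells (400/well) plus compounds, incubated ≥48 hr at 37 °C. Readout CellTiter-Glo luminescence.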
# IL-1B inflam inh: inflammasome signaling inhibition, IL-1 beta readout | THP-1 LPS/ATP IL-1B secretion, AlphaLISA, 16 h; stronger effect = lower value | activity change, % at 57.5 µM | actives 4.7% (n = 360,000) | AID 743279; in the data active means activity change below about -50%; inconclusive means mostly about -30% to -49%
#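 THP-1 cells pretreated 1 hr with compounds (up to 57.5 uM final), then stimulated with LPS (250 ng/mL final) plus ATP (1.25 mM final); secreted IL-1B measured by AlphaLISA after 16 hr, decreased signal indicating inhibition.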
# An asterisk follows results filed as active; ? = inconclusive; / = no result shown; [ ] = another dose, or the depositor's remark. Unless noted, the call rests on the fitted dose curve; in most records, active means well fitted curve in the direction sought with a large enough effect; inconclusive means small, poorly fitted or top-dose-only effect, or another doubt; inactive means no such curve, though single readings can be large; an effect the other way counts as inactive or inconclusive. Unless noted, on the % scale 0 is the no-effect control and ±100 the full control effect.
SMILES,HT1080NT lethal,HT1080 IDH1KD tx,uPA surface inh,DT40 TDP1 CPT,DT40 TDP1 no CPT,IL-1B inflam inh
Cc1ccccc1Nc1nnc(SCC(=O)c2c(N)n(C3CC3)c(=O)[nH]c2=O)s1,-1%,1%,0%,-2%,-8%,33
Cc1ccc(S(=O)(=O)c2nc(S(=O)(=O)c3ccccc3)sc2NCCCOC(C)C)cc1,/,/,/,?,12µM*,/
O=C(CCN1CCOCC1)NNC(=S)NC(=O)c1ccc(Br)cc1,-13%,-5%,0%,15µM*,13µM*,4
COc1cc(CNC(C)(C)CO)ccc1OCC(=O)NC(C)(C)C,10%,3%,0%,9%,4%,0
CNC[C@H]1OCCCC[C@H](C)Oc2ccc(NC(=O)CCCN(C)C)cc2C(=O)N([C@H](C)CO)C[C@@H]1C,-4%,-6%,/,-22%,-30%,11
Cc1c(Cl)cccc1NC(=O)Cc1cccs1,2%,4%,-14%,-12%,16%,0
N#CC1=C(N)N2C(=C(C#N)C13CCCCC3)SC1CCCCC12O (configuration not stated),2%,2%,-6%,10µM*,13µM*,11
CC(Oc1ccc2c(-c3ccccc3)cc(=O)oc2c1)C(=O)NCCCn1ccnc1 (configuration not stated),-2%,-8%,-7%,23µM*,15µM*,-23
CCOC(=O)c1ccc(NC(=O)C2CCCN(c3ccc(Sc4ccc(C)cc4)nn3)C2)cc1 (configuration not stated),/,/,/,?,8.2µM*,/
COC(=O)CCC[C@H]1CC2(C[C@H](CCCO[Si](C)(C)C(C)(C)C)N1C(=O)OC(C)(C)C)OCCO2,4%,-1%,-4%,?,18µM*,45
CC(C)(C)c1cn(-c2ccc(Cl)cc2)c(=S)[nH]1,3%,1%,-1%,?,?,8
CCOc1nc(Nc2ccc(OC)cc2OC)nc(OCC)n1,-4%,-2%,10%,-23%,16µM*,0
Cc1cccc(NC(=O)c2ccc3snnc3c2)c1C,/,/,/,-7%,-9%,/
CCc1nc(N2CCN(C(=O)c3ccco3)CC2)c2oc3ccccc3c2n1,?,?,-25%,21µM*,21µM*,-27
CC(C)c1nc2ccccc2c2nnc(SCC(=O)NCc3ccco3)n12,-2%,-29%,/,16µM*,?,6
Cc1ccc(NC(=O)c2cc(Cl)nc3ccccc23)cc1,15%,3%,0%,-6%,-6%,1
C[C@@H]1Cc2c(O)c(O)cc(O)c2C(=O)O1,-6%,-3%,1%,?,?,45
CC(=O)Nc1ccc(NC(=O)c2nc(SCc3ccccc3F)ncc2Cl)cc1,/,/,/,-22%,-8%,/
CCC(=O)N1CCN(c2ccc(NC(=O)COc3ccc(C)cc3C)cc2)CC1,-4%,?,-2%,?,18µM*,22
Cc1ccc(S(=O)(=O)N2CCC(C(=O)OCC(=O)NCc3cccc(Cl)c3)CC2)cc1C,0%,0%,3%,2%,-14%,6
O=C(Nc1ccccc1N1CCN(c2ccccc2)CC1)C12CC3CC(CC(C3)C1)C2,22%,11%,1%,?,21µM*,8
COc1cc(OC)c(NS(=O)(=O)c2cc3[nH]c(=O)c(=O)[nH]c3cc2C)cc1Cl,9%,0%,-1%,6%,0%,9
COc1ccc(C(=O)N2CCC3(CCCN(c4ncccn4)C3)CC2)cc1,/,/,/,2%,?,/
CCOc1cccc(-c2c(C(=O)N/N=C(\C)c3ccccn3)nnn2-c2nonc2N)c1,?,?,?,2.3µM*,1.6µM*,48
Nc1sc2c(c1C(=O)NCCc1ccccc1)CCC2,1%,4%,0%,6%,-26%,-24
SMILES,HT1080NT lethal,HT1080 IDH1KD tx,uPA surface inh,DT40 TDP1 CPT,DT40 TDP1 no CPT,IL-1B inflam inh
COc1ccc(C(CC(=O)Nc2ccc(C)cn2)N2Cc3ccccc3C2=O)cc1 (configuration not stated),0%,-12%,0%,9%,?,59
CCOc1ccc(-n2c(=O)c3sc4ccccc4c3n(Cc3cccc(C)c3)c2=O)cc1,/,/,/,1%,-29%,/
Cc1ccc(C(=O)NCCN2CCOCC2)cc1,3%,-3%[9.24 µM],0%,-1%,7%,8
Cc1ccccc1-c1cncnc1NCCN1CCOCC1,/,/,/,2.9µM*,3.3µM*,/
O=C(NCc1ccco1)c1ccc2c(c1)N(Cc1c(F)cccc1Cl)C(=O)c1ccccc1S2,/,/,/,?,16µM*,/
Cc1c(C(=O)NCc2cccc(C(F)(F)F)c2)sc(=O)n1Cc1cccc(F)c1,?,?,/,?,?,-62*
CCN(CC)S(=O)(=O)c1ccc2c(c1)N(CC(=O)NCCCN1CCN(c3cc(C)ccc3C)CC1)C(=O)CO2,/,/,/,2.6µM*,4.6µM*,/
O=C(c1ccc(Cl)c([N+](=O)[O-])c1)N1CCN(c2ccccn2)CC1,4%,5%,5%,-10%,?,0
COc1cc(CNc2nnnn2C)ccc1OCc1c(F)cccc1Cl,22%,2%,4%,7%,9%,-1
O=C(Nc1ccc(F)cc1)c1cc(S(=O)(=O)N2CCOCC2)cs1,7%,-11%,-7%,0%,?,2
Cc1ccc(C(Nc2ccccn2)c2ccc3cccnc3c2O)cc1 (configuration not stated),/,/,/,21µM*,5.8µM*,/
CCN(CC)C(=O)Nc1ccc(OCC(O)CNC(C)(C)C)c(C(C)=O)c1 (configuration not stated),/,/,/,2%,-10%,/
COC(=O)N1CCC[C@@]2(CCN(c3ccccn3)C2)C1,/,/,/,2%,-16%,/
CCOC(=O)CN1C(=O)N[C@@H](c2ccco2)C(C(C)=O)=C1C,-1%,0%,5%,-5%,-1%,23
c1ccc(Nc2nc(N3CCOCC3)nc(N3CCOCC3)n2)cc1,-19%,-17%,14%,16µM*,16µM*,/
O=C(Nc1ccc(CN2CCOCC2)cc1)c1ccc(-c2cccc([N+](=O)[O-])c2)o1,-1%,0%,?,21µM*,16µM*,?
CCCCn1c(N)c(N(CC(C)C)C(=O)c2cc3ccccc3cc2OC)c(=O)[nH]c1=O,7%,0%,-2%,-3%,-10%,-6
COc1cccc(-c2csc(N3CCN(CC(=O)NNC(=O)c4ccco4)CC3)n2)c1,4%,2%,13%,?,?,-5
